# Assay results from PubChem BioAssay AID624134 (Broad Institute, 2012).
# Out of some 1,600 compounds screened, about 1,100 (69%) were called active. The set was probably picked from earlier hits. Not all results are given here. Measured potencies and affinities stand elsewhere. Inconclusive results are not listed.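 The calls were made as follows: active = signal drop with fitted half-maximal concentration no higher than twice the top valid tested concentration; inconclusive = flat curve with 30 to 70% signal loss, or poor fit; inactive = the rest, including signal rises and flat curves within 30%.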
# Assay: loss of viability in HepG2 cells – cell-based, CellTiter-Glo, cherry-picked, cytotoxicity control for Shn3 inhibitor project, dose response (AID 624134);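 also: 0% = median of neutral control wells and -100% = median of positive control wells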
# Settings: CellTiter-Glo ATP luminescence, 48 h; series mostly up to 35 µM; activity change, negative = cytotoxicity: at the top concentration
row,Compound,"activity change, negative = cytotoxicity"
1,COc1ccccc1-c1cc(C(F)(F)F)nc(S(=O)(=O)CCCC(=O)Nc2cccnc2Cl)n1,10.7% [at 16 µM] (inactive)
2,CC(C)c1nnc(NC(=O)CCS(=O)(=O)c2nc(-c3cccs3)cc(C(F)(F)F)n2)s1,-52.3% (inactive)
3,COC(=O)c1ccc(N2CCN(S(=O)(=O)c3ccc(C)cc3)CC2)c([N+](=O)[O-])c1,-5.05% (inactive)
4,O=C1CC2(CCN(C(=O)c3ccccc3F)CC2)Oc2ccccc21,-2.72% (inactive)
5,O=C(CSc1c2c(nc3ccc(Cl)cc13)CCCC2)NCc1ccco1,-13.9% (inactive)
6,CSCCC(NC(=O)c1ccccc1)C(=O)OCC(=O)N(C)CCC#N (stereo unspecified),-5.72% (inactive)
7,CC[C@@H](C(=O)[C@@H](C)[C@@H](O)[C@H](C)CCc1ccc(C)c(O)c1C(=O)O)[C@H]1O[C@](CC)([C@H]2CC[C@](O)(CC)[C@H](C)O2)C[C@@H]1C,25.4% (inactive)
8,Cc1cc(C)n2nc(SCc3cccc(S(=O)(=O)N(C)C)c3)nc2n1,-6.75% (inactive)
9,CC(C)NCC(O)COc1cccc2ccccc12 (stereo unspecified),-1.75% (inactive)
10,CCn1c(C)nc2cc(-c3nnc(-c4c(-c5ccccc5)noc4C)o3)ccc21,-9.46% (inactive)
11,COc1ccc(N(C)C(=O)c2ccc3snnc3c2)cc1,-7.24% (inactive)
12,COc1ccc(-c2ccc(Nc3ccc(S(=O)(=O)N4CCCC4)cc3)nn2)cc1OC,-6.38% (inactive)
13,COC(=O)Oc1ccc(/C=C/C(=O)OC(C)C)cc1OC(=O)OC,-16.1% (inactive)
14,Cc1ccc(C(=O)/C=C/c2ccc(-c3ccc(C)cc3)o2)cc1,-19.4% (inactive)
15,CCc1c(C)nc2cc(-c3ccc(OC)c(OC)c3)nn2c1NCC1CC1,-10.7% (inactive)
16,C=CS(=O)(=O)c1sc(Cl)c(N2CCOCC2)c1[N+](=O)[O-],-16.6% (inactive)
17,COc1ccc(-c2nsc3c(N4CCCCC4C)ncnc23)cc1 (stereo unspecified),-2.42% (inactive)
18,CC(Cc1cccs1)NC(=O)Nc1ccc(F)cc1 (stereo unspecified),-3.13% (inactive)
19,COc1ccc(CNC(=O)C(c2ccc(C)cc2)N(Cc2cccs2)C(=O)c2ccc3c(c2)OCCO3)cc1 (stereo unspecified),-11.3% (inactive)
20,COc1ccc(C(O)c2nc(-c3cccc(F)c3)cs2)cc1 (stereo unspecified),-10.4% (inactive)
21,O=C(C1=C[C@@H](C2CC2)C[C@@H](OCCCCO)O1)N1CCN(Cc2ccccc2)CC1,-3.33% (inactive)

row,Compound,"activity change, negative = cytotoxicity"
1,NC(=O)c1cc(N2C(=O)C=CC2=O)ccc1Cl,-12.6% (inactive)
2,CC(C)C(NC(=O)c1ccc(Cl)cc1Cl)C(=O)N1CCN(S(=O)(=O)c2ccccc2)CC1 (stereo unspecified),-15.1% (inactive)
3,O=C(Cc1ccccc1)NCCS(=O)c1ccc(Cl)cc1 (stereo unspecified),0.411% (inactive)
4,Nc1nnc(SCC(=O)Nc2ccc(N3CCOCC3)cc2)s1,14.7% (inactive)
5,CCCc1ccc(C(=O)NNc2cc(Cl)ccc2Cl)cc1,-8.35% (inactive)
6,O=C(c1ccc(S(=O)(=O)c2ccc(F)cc2)c([N+](=O)[O-])c1)N1CCCCCC1,-6.03% (inactive)
7,OCCNc1nc(Nc2ccc(Cl)cc2)nc(N2CCCC2)n1,-5.38% (inactive)
8,CCCn1c(C)cc(C(=O)CN2C(=O)c3ccccc3S2(=O)=O)c1C,0.847% (inactive)
9,O=C1S/C(=C\c2ccc(N3CCOCC3)o2)C(=O)N1Cc1c(F)cccc1Cl,-15.7% (inactive)
10,COc1c(C)cc(C(=O)C2CCCN(C(=O)c3cccc(-n4cccn4)c3)C2)cc1C (stereo unspecified),-3.56% (inactive)
11,Cc1nc2scc(C)n2c(=O)c1S(=O)(=O)Nc1ccc(N2CCOCC2)c(Cl)c1,-6.26% (inactive)
12,O=C(CSc1nc2ncc(Cl)cc2[nH]1)N1CCOCC1,-4.52% (inactive)
13,CC(C)(C)C(=O)Nc1ccc(NC(=O)c2ccco2)nc1,-10.1% (inactive)
14,COc1ccc(S(=O)(=O)NCCC(=O)OCC(=O)NC2CC2)cc1,-16.9% (inactive)
15,O=C(CSc1nnc(Nc2ccccc2)s1)NC1CCS(=O)(=O)C1 (stereo unspecified),-8.91% (inactive)
16,Cc1ccc(S(=O)(=O)N2CCCCC2)cc1NS(=O)(=O)c1ccccc1F,-9.02% (inactive)
17,COc1cccc(C2CC(c3ccc(C)cc3)=NN2C(=O)c2ccccc2F)c1OC (stereo unspecified),-7.78% (inactive)
18,Cc1cc(C(=O)Cn2cnc3cc(F)ccc3c2=O)c(C)n1C1CC1,-1.41% (inactive)
19,CCCc1nc([N+](=O)[O-])c(S(=O)(=O)c2ccccc2)n1CC(C)C,-25.5% (inactive)
20,Cc1ccc(C(=O)Nc2ccc3c(c2)C(=O)N(CC2CCCO2)C3=O)cc1 (stereo unspecified),-10.1% (inactive)
21,COc1ccc([C@@]23Oc4cc(OC)cc(OC)c4[C@]2(O)[C@H](O)[C@H](C(=O)N(C)C)[C@H]3c2ccccc2)cc1,-8.25% (inactive)

row,Compound,"activity change, negative = cytotoxicity"
1,CCN(CC)C(=O)C1CCCN(c2ccc([N+](=O)[O-])cc2[N+](=O)[O-])C1 (stereo unspecified),-12.1% (inactive)
2,CCCCN1CC(COCc2ccccc2)Oc2cccc(Oc3ccc(C(C)C)cc3)c2S1(=O)=O (stereo unspecified),-4.99% (inactive)
3,COc1cccc(-c2nc(NC3CCCC3)c3ccccc3n2)c1O,-14.4% (inactive)
4,O=C(N[C@@H]1C/C=C\C[C@@H](CC(=O)N(CCO)Cc2ccccc2)C(=O)NC[C@H](c2ccccc2)OC1=O)OCC1c2ccccc2-c2ccccc21,2.33% (inactive)
5,Cc1ccc(-c2nc3cccnc3o2)cc1NC(=O)COc1ccc(C(C)(C)C)cc1,-27.5% (inactive)
6,CC(C)CCC(C(=O)O)C(C)CC(=O)NNC(=O)c1ccco1 (stereo unspecified),-2.17% (inactive)
7,CC(C)(C)N(Cc1ccccc1)C(=O)COC(=O)CCc1c[nH]c2ccccc12,-8.24% (inactive)
8,CCCCCCN1C[C@H](n2cc(-c3ccc(F)cc3)nn2)[C@@H](O)C[C@@H]1c1ccc(Cl)cc1,-62.3% (inactive)
9,CC(=O)N1c2ccc(S(=O)(=O)N3CCC(C(=O)N4CCN(c5cc(Cl)ccc5C)CC4)CC3)cc2CC1C (stereo unspecified),1.7% (inactive)
10,Cc1cccc(C)c1NC(=O)CN(C)C(=O)c1cc(S(=O)(=O)N(C)C)ccc1N1CCCC1,5.64% (inactive)
11,CCN(c1ccccc1)S(=O)(=O)c1ccc(Cl)c(NC(=O)CN(C)Cc2cccc(F)c2)c1,-10.9% (inactive)
12,Oc1c(C(c2cccs2)N2CCC3(CC2)OCCO3)sc2ncnn12 (stereo unspecified),-1.02% (inactive)
13,CCOC(=O)/C(=C\c1ccc([N+](=O)[O-])cc1)C(=O)c1cc(C(C)=O)c(Nc2ccccc2)s1,-7.79% (inactive)
14,CCOC(=O)c1[nH]c(C)c(/C(O)=C2\C(=O)C(=O)N(CCCN3CCOCC3)C2c2cccs2)c1C (stereo unspecified),0.789% (inactive)
15,CN1C(=O)c2cccc(NCCCCCCN3C(=O)c4ccccc4C3=O)c2C1=O,-5.25% (inactive)
16,Cc1ccc(C)c(N2CCN(S(=O)(=O)c3ccc4[nH]c(=O)ccc4c3)CC2)c1,3.47% (inactive)
17,Nc1cc(=O)[nH]c(SCC(=O)Nc2cccc([N+](=O)[O-])c2)n1,-5.8% (inactive)
18,CC1Cc2ccccc2N1Cc1cccc(S(=O)(=O)N(C)C)c1 (stereo unspecified),-3.11% (inactive)
19,Cc1cccc(-c2noc(CN(C(=O)C(c3ccccc3)c3ccccc3)C(C)C)n2)c1,-14.7% (inactive)
